This passage reports composite z-score and z-score results from PubChem BioAssay.

Activity calls are given as the source filed them.

Test [1] concerns Plasmodium falciparum Sir2 (PF13_0152, Sir2A). Kind of test: Plasmodium falciparum Sir2A binding compounds – biochemical, small-molecule microarray, 635 nm fluorescence, primary screen (AID 1098).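 Further: score merges spot fluorescence intensity with its signal-to-noise ratio.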 Particulars: fluorescence 635 nm, higher = more signal.
The nature of test [2]: probe aDKK1 binding to arrayed compounds – biochemical, biotinylated probe, 635/667 nm fluorescence, primary screen (AID 1099).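 Further: score merges 667nm spot fluorescence with signal to noise across triplicate slides.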 The following applies: small-molecule microarray, higher = more signal.
Test [3] can be described thus: probe aCHRDL2 binding to arrayed compounds – biochemical, biotinylated probe, 635/667 nm fluorescence, primary screen (AID 1100). The following applies: small-molecule microarray, higher = more signal.
Test [4] can be described thus: change in splice reporter luminescence, either direction, cell-based, HEK293, spliceosome inhibition project, primary screen (AID 1101).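 Further: HEK293 cells carrying a splicing-competent luciferase reporter gene; test concentration not given here.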 Particulars: HEK293 splicing luciferase reporter, 24 h, higher = more signal, called active from +8 up or from −8 down.
The target in test [5] is Fibroblast growth factor 10 (Homo sapiens) (UniProt O15520). The test is described as follows: compounds binding fibroblast growth factor 10 – biochemical, small-molecule microarray, 635 nm fluorescence, primary screen (AID 1102). Particulars: FGF10 binding, fluorescence 635 nm, higher = more signal.
In test [6] the test system is glycogen synthase kinase-3 (GSK3A per assay name; protocol says GSK3B). Kind of test: compounds binding glycogen synthase kinase-3 – biochemical, small-molecule microarray, 635 nm fluorescence, GSK3A, primary screen (AID 1103). Further: the record names both GSK3A and GSK3B. Particulars: fluorescence 635 nm, higher = more signal.
Test [7] addresses Epidermal growth factor receptor (Homo sapiens) (UniProt P00533). Kind of test: compounds binding epidermal growth factor receptor – biochemical, small-molecule microarray, 635 nm fluorescence, primary screen (AID 1104).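 Further: score merges 667 nm emission intensity with spot signal to noise over triplicate slides.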 The following applies: EGFR binding, higher = more signal.
In test [8] the target is Follistatin-related protein 3 (Homo sapiens) (UniProt O95633). The test is described as follows: compounds binding follistatin-related protein 3 – biochemical, small-molecule microarray, 635 nm fluorescence, primary screen (AID 1105).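 Further: score merges emission near 667 nm and signal to noise per printed spot across three slides.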 The following applies: FSTL3 binding, higher = more signal.
The target in test [9] is Dickkopf-related protein 1 (Homo sapiens) (UniProt O94907). Kind of test: small molecules binding DKK1 protein – biochemical, small-molecule microarray, 635 nm fluorescence scan, primary screen (AID 1106).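 Further: score merges emission near 667 nm with signal to noise over three replicate slides.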 Particulars: higher = more signal.
Test [10] has as its system Inhibin beta A chain (activin A). The test is described as follows: small molecules binding activin A – biochemical, small-molecule microarray, 635 nm fluorescence scan, primary screen (AID 1107).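 Further: mouse activin A protein probed at 4.33 µg/mL on printed slides; score merges bound-protein fluorescence near 667 nm with spot signal-to-noise.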 Particulars: INHBA, higher = more signal.
The test system of test [11] is Human papillomavirus type 1a protein E7 (residues 44-93). Kind of test: small molecules binding HPV E7 44-93 – biochemical, small-molecule microarray, residues 44-93, 635 nm fluorescence, primary screen (AID 1108).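 Further: E7 fragment applied at 1 µg/mL in TBST for 1 h at 4 C; score combines spot fluorescence with its signal to noise ratio.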 Particulars: fluorescence 635 nm, higher = more signal.
The nature of test [12]: hepatitis C replication reporter changes, two-sided – Huh7 cells, luciferase reporter, HCV replication inhibitor project, primary screen (AID 1109).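 Further: huh7 hepatoma cells harbouring a luciferase neomycin HCV replicon reporter; luciferase luminescence as measure of HCV replicon replication; test concentration not given here.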 The following applies: Huh7 HCV replicon luciferase reporter, 48 h; higher = more signal.
Test [13] deals with Left-right determination factor 2 (Homo sapiens) (UniProt O00292). The test is described as follows: small molecules binding LEFTY2 protein – biochemical, small-molecule microarray, 635 nm fluorescence scan, primary screen (AID 1110). Particulars: higher = more signal.
Test [14] has as its target Calmodulin-1 (Homo sapiens) (UniProt P0DP23). The test is described as follows: small molecules binding calmodulin-1 with EGTA – biochemical, small-molecule microarray, Cy5-labelled CALM1, profiling panel (AID 1111).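 Further: labelled calmodulin applied in Tris saline Tween buffer holding calcium plus EGTA and DTT.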 Particulars: Cy5-CALM1 binding fluorescence, higher = more signal.
For test [15] the target is unchanged. The test is described as follows: small molecules binding Ca-loaded calmodulin-1 – biochemical, small-molecule microarray, Cy5-labelled CALM1, plus calcium, artefact control for SMM control-protein annotation, profiling panel (AID 1112).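 Further: score merges spot fluorescence with signal to noise from triplicate slides.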 Particulars: Cy5-CALM1 binding fluorescence, higher = more signal.
Test [16] can be described thus: probe aWnt5a binding to arrayed compounds – biochemical, biotinylated probe, 635/667 nm fluorescence, primary screen (AID 1113).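 Further: score merges 667 nm fluorescence intensity with signal-to-noise per printed feature.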 The following applies: small-molecule microarray, higher = more signal.
Test [17] in a line: probe aShh binding to arrayed compounds – biochemical, biotinylated probe, 635/667 nm fluorescence, primary screen (AID 1114).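 Further: probe is biotin-labelled aShh protein from a stem cell growth factor screen; measures binding of labelled protein to compounds printed on the slide; score merges feature fluorescence at 667 nm with signal-to-noise.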 The following applies: small-molecule microarray, higher = more signal.
Test [18] can be described thus: probe aNog binding to arrayed compounds – biochemical, biotinylated probe, 635/667 nm fluorescence, primary screen (AID 1115).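 Further: probe is biotinylated aNog protein used at 0.15 µg/mL for 1 h at 4 C; z-score combines 667 nm fluorescence of each spot with its signal to noise.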 Particulars: small-molecule microarray, higher = more signal.
Test [19] has as its target Torsin-1A-interacting protein 1 (Homo sapiens) (UniProt Q5JTV8). The test is described as follows: compound microarray binding of lysate hLAP1 – cell lysate, small-molecule microarray, COS7 lysate, 635/667 nm fluorescence, primary screen (AID 1116). Particulars: 635 nm fluorescence, higher = more signal.
For test [20], the target named is Alpha-bungarotoxin (Bungarus multicinctus) (UniProt P60615). The test is described as follows: compounds binding labelled alpha-BTX control protein – biochemical, small-molecule microarray, Alexa647 label, 635/667 nm fluorescence, artefact control for SMM control protein annotation, profiling panel (AID 1117). The following applies: alpha-BTX-A647 binding fluorescence, higher = more signal.
Chain of Alpha-bungarotoxin (Bungarus multicinctus) (P60615 whole entry, looked up): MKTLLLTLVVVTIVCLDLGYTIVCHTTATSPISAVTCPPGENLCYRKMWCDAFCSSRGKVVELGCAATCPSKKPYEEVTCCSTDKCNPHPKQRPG

Chain of Follistatin-related protein 3 (Homo sapiens) (O95633 whole entry, looked up): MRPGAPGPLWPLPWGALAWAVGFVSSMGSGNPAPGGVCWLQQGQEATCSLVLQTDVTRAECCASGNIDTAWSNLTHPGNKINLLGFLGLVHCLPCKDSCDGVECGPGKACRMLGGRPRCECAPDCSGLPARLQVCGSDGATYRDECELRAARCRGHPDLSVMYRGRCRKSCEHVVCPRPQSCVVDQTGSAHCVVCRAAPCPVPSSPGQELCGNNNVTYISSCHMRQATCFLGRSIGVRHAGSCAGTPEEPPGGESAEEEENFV
Chain of Torsin-1A-interacting protein 1 (Homo sapiens) (Q5JTV8 whole entry, looked up): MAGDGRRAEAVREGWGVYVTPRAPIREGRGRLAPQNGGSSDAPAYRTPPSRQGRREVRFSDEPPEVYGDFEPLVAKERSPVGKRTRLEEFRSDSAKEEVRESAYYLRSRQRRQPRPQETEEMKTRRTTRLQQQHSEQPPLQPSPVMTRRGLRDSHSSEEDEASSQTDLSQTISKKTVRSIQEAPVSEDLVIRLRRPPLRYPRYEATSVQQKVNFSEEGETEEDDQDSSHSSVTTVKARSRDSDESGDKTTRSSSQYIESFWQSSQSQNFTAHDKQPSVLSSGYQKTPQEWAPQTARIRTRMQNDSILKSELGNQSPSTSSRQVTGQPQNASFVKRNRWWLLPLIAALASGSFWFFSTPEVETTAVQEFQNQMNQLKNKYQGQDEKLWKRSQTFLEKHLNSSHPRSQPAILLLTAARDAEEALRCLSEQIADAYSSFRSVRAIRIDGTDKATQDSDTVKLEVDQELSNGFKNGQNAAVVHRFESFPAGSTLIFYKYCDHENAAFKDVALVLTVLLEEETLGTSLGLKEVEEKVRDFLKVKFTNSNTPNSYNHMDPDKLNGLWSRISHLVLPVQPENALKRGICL
Chain of Dickkopf-related protein 1 (Homo sapiens) (O94907 whole entry, looked up): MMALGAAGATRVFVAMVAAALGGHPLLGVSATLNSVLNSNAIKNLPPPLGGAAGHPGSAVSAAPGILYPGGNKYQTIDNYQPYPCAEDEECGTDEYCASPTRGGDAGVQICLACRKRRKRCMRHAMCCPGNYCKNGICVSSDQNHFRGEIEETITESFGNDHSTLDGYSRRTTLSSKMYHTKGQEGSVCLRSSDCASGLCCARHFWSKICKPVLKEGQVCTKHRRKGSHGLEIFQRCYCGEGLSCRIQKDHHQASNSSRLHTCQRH
Chain of Fibroblast growth factor 10 (Homo sapiens) (O15520 whole entry, looked up): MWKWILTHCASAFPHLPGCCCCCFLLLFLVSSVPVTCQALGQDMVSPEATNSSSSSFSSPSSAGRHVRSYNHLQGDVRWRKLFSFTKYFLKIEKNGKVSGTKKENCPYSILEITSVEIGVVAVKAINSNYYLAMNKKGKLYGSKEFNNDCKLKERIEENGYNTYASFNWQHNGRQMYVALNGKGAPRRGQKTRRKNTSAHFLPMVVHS
Chain of Epidermal growth factor receptor (Homo sapiens) (P00533 whole entry, looked up): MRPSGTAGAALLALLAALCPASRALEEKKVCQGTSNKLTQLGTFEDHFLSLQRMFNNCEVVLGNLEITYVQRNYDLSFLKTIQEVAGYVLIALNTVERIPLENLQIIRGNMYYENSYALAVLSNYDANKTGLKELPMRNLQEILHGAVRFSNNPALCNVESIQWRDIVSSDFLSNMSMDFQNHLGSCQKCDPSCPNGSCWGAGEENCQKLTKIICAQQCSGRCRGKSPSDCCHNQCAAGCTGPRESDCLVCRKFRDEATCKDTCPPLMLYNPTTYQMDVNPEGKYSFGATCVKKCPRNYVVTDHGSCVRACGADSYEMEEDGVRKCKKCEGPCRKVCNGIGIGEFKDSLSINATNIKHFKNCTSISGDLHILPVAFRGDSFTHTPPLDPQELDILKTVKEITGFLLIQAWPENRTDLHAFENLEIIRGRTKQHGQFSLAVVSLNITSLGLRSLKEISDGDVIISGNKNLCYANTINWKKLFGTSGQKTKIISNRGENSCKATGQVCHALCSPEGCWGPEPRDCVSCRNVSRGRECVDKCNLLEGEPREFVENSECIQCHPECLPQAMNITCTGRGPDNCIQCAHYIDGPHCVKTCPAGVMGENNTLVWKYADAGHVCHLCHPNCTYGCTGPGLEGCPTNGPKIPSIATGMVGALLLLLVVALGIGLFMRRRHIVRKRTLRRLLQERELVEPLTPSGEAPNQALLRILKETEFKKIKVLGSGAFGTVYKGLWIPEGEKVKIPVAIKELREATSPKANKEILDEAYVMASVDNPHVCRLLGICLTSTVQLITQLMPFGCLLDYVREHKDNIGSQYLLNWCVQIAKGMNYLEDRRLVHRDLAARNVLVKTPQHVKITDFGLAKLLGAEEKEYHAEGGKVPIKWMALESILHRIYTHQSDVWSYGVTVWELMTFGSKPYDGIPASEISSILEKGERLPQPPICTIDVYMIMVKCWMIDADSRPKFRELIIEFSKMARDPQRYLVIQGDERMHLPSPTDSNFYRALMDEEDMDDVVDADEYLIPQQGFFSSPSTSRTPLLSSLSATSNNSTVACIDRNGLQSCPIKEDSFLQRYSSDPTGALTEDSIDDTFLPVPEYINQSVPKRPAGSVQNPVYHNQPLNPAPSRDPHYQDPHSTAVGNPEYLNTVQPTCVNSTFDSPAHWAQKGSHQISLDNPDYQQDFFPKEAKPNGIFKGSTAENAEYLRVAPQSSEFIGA
Chain of Left-right determination factor 2 (Homo sapiens) (O00292 whole entry, looked up): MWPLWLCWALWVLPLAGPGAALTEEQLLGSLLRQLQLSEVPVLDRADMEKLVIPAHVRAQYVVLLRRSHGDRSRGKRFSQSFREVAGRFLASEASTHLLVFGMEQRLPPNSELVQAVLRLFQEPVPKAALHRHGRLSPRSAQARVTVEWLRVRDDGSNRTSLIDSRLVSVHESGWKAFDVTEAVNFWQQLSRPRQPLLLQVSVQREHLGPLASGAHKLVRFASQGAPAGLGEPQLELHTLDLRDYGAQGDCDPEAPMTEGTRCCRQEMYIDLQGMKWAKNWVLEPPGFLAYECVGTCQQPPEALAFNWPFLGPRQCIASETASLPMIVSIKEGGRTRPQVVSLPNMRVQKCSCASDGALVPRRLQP

Regarding `CO[C@@H]1COC(=O)CC=C[C@@H](C)[C@H](OC)COC(=O)[C@H](COCc2ccccc2)NC(=O)CC=C[C@H]1C`, the composite z-score in [1] is 1.56; in [2] it was -0.516; in [3] it was -1.15; in test [5], 0.303; in test [6] it was -0.112; in [7] it was 0.461. For the same molecule, the composite z-score in test [8] was 0.689; in test [9], 0.444; in test [10], 1.87; in test [11] it was -2.18; in test [13] it was 0.62; in test [14], -1.07. In addition, the composite z-score in test [15] was -2.36; in [16] it was -0.232; in test [17] it was -0.302; in [18] it was -0.625; in test [19], 0.0597; in test [20] it was -0.486. The z-score in test [4] was 0.0688 (inactive); in test [12], -1.36.

On to `CCCNC(=O)OC[C@H]1O[C@H](CCON=C2[C@H]3CCn4c(=O)n(-c5ccccc5)c(=O)n4[C@H]3[C@H](O)[C@@H]3O[C@H]23)C=C[C@@H]1Oc1ccc(OC)cc1`, for which the composite z-score in test [1] is 0.357; in [2], -0.139; in test [3] it was -0.182; in test [5] it was 0.2; in [6], 0.343; in [7] it was -0.0629. The composite z-score was 0.493 in test [8]; 0.378 in test [9]; 0.103 in test [10]; 0.252 in test [11]; 0.292 in test [13]; -1.01 in test [14]. Besides, the composite z-score is -0.661 in test [15]; -0.0944 in test [16]; 0.0062 in test [17]; -0.124 in [18]; -0.0551 in test [19]; 0.134 in [20]. The z-score was -0.374 (inactive) in [4] and -4.4 in test [12].

In the case of `CCOC(=O)C[C@H]1[C@H](OC(=O)c2ccc(C(=O)c3ccccc3)cc2)[C@@H](NC(=O)c2ccc(-c3ccccc3)cc2)c2cc(OCCCO)ccc2N1C(=O)c1ccc2ccccc2n1`, the composite z-score in test [1] was 1.02; in test [2], -0.301; in test [3] it was -0.432; in [5], 1.29; in [6], 0.838; in test [7], 0.519. For the same molecule, the composite z-score in [8] was 0.775; in test [9], 0.606; in [10] it was 0.23; in test [11], 1.07; in test [13], 0.757; in [14], -0.299. Moreover, the composite z-score in test [15] is -0.766; in [16], 0.0835; in test [17] it was -0.317; in test [18], -0.621; in [19] it was 0.249; in test [20] it was 0.774. Besides, the z-score in test [4] is -0.784 (inactive); in test [12], -0.91.

As for `COc1ccc(O[C@H]2C=C[C@@H](c3ccccc3)O[C@@H]2COC(=O)CCC(C)=NO[C@H](C)c2cn([C@@H]3COC[C@H]3O)nn2)cc1`, the composite z-score in [1] is 0.716; in test [2], -0.226; in test [3] it was -0.791; in [5], 0.39; in test [6], 0.387; in test [7] it was 0.562. Moreover, the composite z-score in test [8] was 0.706; in test [9] it was 0.583; in test [10], -0.298; in test [11], 0.765; in test [13] it was 0.51; in [14], -0.121. Further, the composite z-score was -0.686 in test [15]; -0.119 in [16]; 0.0062 in test [17]; -0.185 in [18]; 0.68 in [19]; 1.19 in [20]. In addition, the z-score in test [4] is -1.25 (inactive); in test [12], -2.82.

With `COc1ccc([Si](C)(C)[C@H]2[C@H](CCO)O[C@@]3(C(=O)N(Cc4cccc(NC(=O)[C@H](C)O)c4)c4ccccc43)[C@@H]2C)cc1`, the composite z-score in test [1] is 1.01; in test [2], -0.146; in test [3] it was -0.026; in test [5] it was 1.01; in test [6], 0.738; in [7], 0.382. In addition, the composite z-score is 0.901 in [8]; 0.507 in test [9]; 0.106 in [10]; 1.39 in [11]; 0.383 in test [13]; 0.922 in test [14]. The composite z-score was -0.14 in test [15]; -0.101 in test [16]; 0.0144 in [17]; -0.074 in [18]; 0.798 in test [19]; 1.36 in test [20]. The z-score is -2.55 (inactive) in [4] and -5.13 in test [12].
